The record followed here is PubChem BioAssay (Tox21).

The nature of experiment [1]: qHTS RealTime-Glo MT Cell Viability Assay in HEK293 cells - 16 hour (AID 1224872). Note: top concentration of the series differs between compounds; nearly all actives have a fitted effect of over 50% in size. Put shortly:
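Nonlytic real-time viability readout: viable cells convert prosubstrate to NanoLuc substrate, giving luminescence proportional to live cell number. HEK293, 600 cells/well, compound added after 5 h, continuous culture at 37 C.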
In general terms: qHTS replaces the single test concentration by a dilution series.

Experiment [2] can be described thus: qHTS RealTime-Glo MT Cell Viability Assay in HepG2 cells - 8 hour (AID 1224873). Note: nearly all actives have a fitted effect of over 55% in size. In short, it runs like this:
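HepG2 cells mixed with RealTime-Glo MT reagents (NanoLuc plus cell-permeant prosubstrate) were seeded at 600 cells/well, incubated 5 h at 37 C/5% CO2, then pinned with compounds in DMSO; nonlytic luminescence tracked viability during 40 h treatment.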

The nature of experiment [3]: qHTS RealTime-Glo MT Cell Viability Assay in HEK293 cells - 40 hour (AID 1224874). Note: nearly all actives have a fitted effect of over 50% in size. The note with it: RealTime-Glo luminescence; max response: hits give low values. Put shortly:
(§1)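 qHTS format; HEK293 cells with NanoLuc/prosubstrate reagent, 37 C/5% CO2 for 5 h pre-dosing; compounds 23 nL in DMSO; luminescence at each time point reflects viable cells.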

Experiment [4] is described as follows: A CellTox Green Cytotoxicity Assay to monitor cytotoxicity in HEK293 cells - 24 hour (AID 1224875). For activity change: series mostly up to about 77 µM. Note: nearly all actives have a fitted effect of over 45% in size. Note: potency is the fitted concentration of half-maximal effect. Put shortly:
(§2)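 Each value comes from one timepoint of a single continuous run in which HEK293 cells with CellTox Green were exposed to compound for up to 40 h at 37 C, dye fluorescence rising with cell death.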

The nature of experiment [5]: A CellTox Green Cytotoxicity Assay to monitor cytotoxicity in HepG2 cells - 16 hour (AID 1224876). Note: nearly all actives have a fitted effect of over 45% in size. In short, it runs like this: (§3)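 Continuous culture of HepG2 cells with a membrane-impermeant DNA dye; rising fluorescence marks dead cells. Compound exposure lasted up to 40 h at 37 C, with reads every 8 h from 0 h.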
A short description of experiment [6]: qHTS RealTime-Glo MT Cell Viability Assay in HepG2 cells - 32 hour (AID 1224877). Note: nearly all actives have a fitted effect of over 55% in size. Put shortly:
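Luminescence read-out: viable HepG2 cells reduce a prosubstrate to a NanoLuc substrate, giving a signal proportional to live cell number. Reads taken at 0, 8, 16, 24, 32 and 40 h of compound exposure at 37 C.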

Experiment [7] is described as follows: A CellTox Green Cytotoxicity Assay to monitor cytotoxicity in HepG2 cells - 24 hour (AID 1224878). Note: nearly all actives have a fitted effect of over 45% in size. Put shortly:
as §3

Experiment [8] in a line: A CellTox Green Cytotoxicity Assay to monitor cytotoxicity in HepG2 cells - 40 hour (AID 1224879). Note: nearly all actives have a fitted effect of over 40% in size. Put shortly:
as §3

Experiment [9] is described as follows: qHTS RealTime-Glo MT Cell Viability Assay in HEK293 cells - 0 hour (AID 1224880). Note: top concentration of the series differs between compounds; nearly all actives have a fitted effect of over 45% in size. Put shortly: as §1
Experiment [10] in a line: A CellTox Green Cytotoxicity Assay to monitor cytotoxicity in HEK293 cells - 32 hour (AID 1224881). Note: nearly all actives have a fitted effect of over 40% in size. Note: potency is the fitted concentration of half-maximal effect. In short, it runs like this: as §2

Results filed as inconclusive are left out. A number with no mark means an inactive call. Active and inactive are the calls of the source. Calls come from the whole dose curve; as a rule, active = well fitted curve in the direction sought with a large enough effect in the repeat runs; inconclusive = weak or mixed curves; inactive = no such curve, though single readings can be large; an effect the other way counts as inactive or inconclusive.
% is set by controls: 0 for no effect and ±100 for the full control effect.

With `OCCSCSCCO`, the Potency result in experiment [1], in experiment [2], in experiment [4], in experiment [5], in experiment [6] and in experiment [7] was “inactive” each time. The Potency result in [8] and in experiment [10] was “inactive” throughout. For the same compound, in [3], the max response was 10.4%. Also, in [9], the result was inactive.

As to `CN(N=O)C(N)=O`, the Potency entry in [1], in [2], in [4], in experiment [5], in experiment [6] and in [7] was “inactive” in each case. In addition, the Potency entry in experiment [8] and in experiment [10] was “inactive” in each case. In addition, the max response in experiment [3] was 10.1%. Besides, in experiment [9], the compound was classed as inactive.

On to `Clc1cccc(N2CCNCC2)c1`, for which the Potency result in experiment [1], in experiment [2], in experiment [4], in [5], in experiment [6] and in experiment [7] was “inactive” in each case. The Potency result in experiment [8] and in experiment [10] was “inactive” in each case. Moreover, the max response in experiment [3] was 8.54%. The compound was classed as inactive in experiment [9].

Consider `c1cc2c(c(N3CCNCC3)c1)OCCO2`, for which the Potency result in [1], in [2], in [4], in experiment [5], in experiment [6] and in experiment [7] was “inactive” throughout. Moreover, the Potency result in experiment [8] and in experiment [10] was “inactive” in each case. For the same compound, the max response in experiment [3] is -2.14%. In addition, the compound was classed as inactive in experiment [9].

For the compound `Oc1c(Cl)cccc1Cl`, the Potency entry in [1], in [2], in experiment [4], in experiment [5], in [6] and in experiment [7] was “inactive” throughout. In addition, the Potency entry in experiment [8] and in [10] was “inactive” in each case. Besides, the max response in experiment [3] is 0.323%. For the same compound, the result in [9] was inactive.

For `COc1cc(OC)nc(Oc2cccc(Oc3nc(OC)cc(OC)n3)c2C(=O)O)n1`, the Potency entry in experiment [1], in experiment [2], in [4], in experiment [5], in experiment [6] and in [7] was “inactive” in each case. Further, the Potency entry in [8] and in experiment [10] was “inactive” in each case. Moreover, the max response in experiment [3] is -0.579%. Further, the call in experiment [9] was inactive.

Take `Nc1c(Br)cc([N+](=O)[O-])cc1[N+](=O)[O-]`: the Potency result in experiment [1], in experiment [2], in [4], in experiment [5], in experiment [6] and in [7] was “inactive” in each case. Also, the Potency entry in experiment [8] and in experiment [10] was “inactive” in each case. Also, the max response in experiment [3] was -10.5%. Besides, the compound was called inactive in [9].

Consider `COc1cc(OC)nc(NC(=O)NS(=O)(=O)c2ncccc2OCC(F)(F)F)n1`, for which the Potency entry in [1], in experiment [2], in experiment [4], in experiment [5], in experiment [6] and in experiment [7] was “inactive” each time. The Potency result in experiment [8] and in [10] was “inactive” in each case. Moreover, the max response in experiment [3] is 0.591%. Also, in experiment [9], the call was inactive.

For `O=C(NCO)NCO`, the Potency entry in experiment [1], in experiment [2], in [4], in experiment [5], in experiment [6] and in experiment [7] was “inactive” in each case. Besides, the Potency result in [8] and in experiment [10] was “inactive” in each case. In addition, in [3], the max response is 2.7%. The result in experiment [9] was inactive.

Regarding `O=C1c2ccccc2C(=O)c2ccccc21`, the activity change, negative = cytotoxicity in [1] is 16.4% [at 15.8 µM]; in [9], 1.83% [at 15.8 µM]. Moreover, the viability change, negative = cytotoxic in experiment [2] was 0.64% [at 15.8 µM]. The max response in experiment [3] is 18.9%. For the same compound, the activity change in experiment [4] was 6.87% [at 15.8 µM, hits give high values]. In addition, the cytotoxicity increase in [5] was 8.1% [at 15.8 µM]; in [8] it was 18.9% [at 15.8 µM]; in [10], 6.55% [at 15.8 µM]. Further, in experiment [6], the activity change, negative = cytotoxic was 1.27% [at 15.8 µM]. For the same compound, the cytotoxicity in experiment [7] was 6.42% [at 15.8 µM].

For the compound `CCOP(=S)(OCC)Oc1cc(-c2ccccc2)on1`, the Potency result in [1], in experiment [2], in experiment [4], in experiment [5], in [6] and in [7] was “inactive” in each case. For the same compound, the Potency entry in experiment [8] and in experiment [10] was “inactive” each time. For the same compound, in experiment [3], the max response is -12.9%. The call in experiment [9] was inactive.

Take `CC(C)CC#N`: the Potency result in [1], in [2], in experiment [4], in [5], in experiment [6] and in experiment [7] was “inactive” in each case. Also, the Potency entry in experiment [8] and in experiment [10] was “inactive” throughout. For the same compound, the max response in [3] was 8.82%. In addition, in experiment [9], the result was inactive.

Regarding `Cc1cc(C)c(C(=O)P(=O)(C(=O)c2c(C)cc(C)cc2C)c2ccccc2)c(C)c1`, the Potency result in [1], in experiment [2], in [4], in experiment [5], in experiment [6] and in experiment [7] was “inactive” each time. Besides, the Potency result in [8] and in experiment [10] was “inactive” in each case. For the same compound, in experiment [3], the max response was -8.76%. Moreover, the compound was called inactive in experiment [9].

`COC(=O)c1ccccc1S(=O)(=O)NC(=O)N(C)c1nc(C)nc(OC)n1`: the Potency result in experiment [1], in experiment [2], in experiment [4], in experiment [5], in [6] and in experiment [7] was “inactive” throughout. In addition, the Potency result in [8] and in experiment [10] was “inactive” throughout. The max response in experiment [3] is 10.1%. Besides, in [9], the outcome was inactive.

As for `COc1ncc(F)c2nc(S(=O)(=O)Nc3c(F)cccc3F)nn12`, the Potency result in [1], in experiment [2], in experiment [5], in experiment [6], in experiment [7] and in [8] was “inactive” in each case. The max response in [3] is 6.8%. The Potency was 12.4 µM (active) in [4] and 13.9 µM (active) in experiment [10]. Besides, in experiment [9], the call was inactive.

For the compound `CC1CN1P(=O)(N1CC1C)N1CC1C` (stereo not given), the Potency entry in [1], in experiment [2], in [4], in experiment [5], in experiment [6] and in experiment [7] was “inactive” in each case. In addition, the Potency entry in experiment [8] and in [10] was “inactive” throughout. The max response in experiment [3] was 6.96%. Further, in [9], the compound was classed as inactive.

Take `CC(C)COP(=O)(OCC(C)C)OCC(C)C`: the Potency entry in experiment [1], in experiment [2], in [4], in experiment [5], in experiment [6] and in experiment [7] was “inactive” in each case. For the same compound, the Potency entry in experiment [8] and in experiment [10] was “inactive” in each case. In addition, the max response in experiment [3] is 0.408%.

Regarding `CCOC(=O)C1(c2ccccc2)CCN(CCc2ccc(N)cc2)CC1`, the Potency entry in [1], in experiment [2], in experiment [4], in experiment [5], in experiment [6] and in experiment [7] was “inactive” throughout. Also, the Potency entry in experiment [8] and in [10] was “inactive” throughout. Moreover, the max response in experiment [3] is -22.8%. Also, the compound was called inactive in experiment [9].

As to `O=CNC(N1CCN(C(NC=O)C(Cl)(Cl)Cl)CC1)C(Cl)(Cl)Cl` (stereo not given), the Potency entry in [1], in experiment [2], in experiment [4], in experiment [5], in experiment [6] and in experiment [8] was “inactive” throughout. Besides, the Potency result in experiment [10] was “inactive”. Moreover, the max response in experiment [3] is -2.73%. The compound was classed as inactive in experiment [9].

Regarding `O=[N+]([O-])c1ccc(CBr)cc1`, the Potency result in [1], in [2], in experiment [4], in experiment [5], in experiment [6] and in experiment [7] was “inactive” each time. The Potency result in [8] and in experiment [10] was “inactive” in each case. Moreover, in experiment [3], the max response was 12.7%. In addition, in [9], the outcome was inactive.

Consider `CC1(C)COP(Oc2ccccc2)OC1`, for which the Potency entry in experiment [1], in experiment [2], in experiment [4], in experiment [5], in [6] and in experiment [8] was “inactive” each time. The Potency result in experiment [10] is “inactive”. Besides, the max response in [3] was -1.45%. Besides, the compound was called inactive in experiment [9].

With `COc1cc(C[C@@H](C)N)c(OC)cc1C`, the Potency entry in [1], in [2], in experiment [4], in experiment [5], in experiment [6] and in experiment [8] was “inactive” throughout. Further, the Potency result in [10] was “inactive”. In experiment [3], the max response is -9.2%. Besides, the result in experiment [9] was inactive.

For the compound `O=C1OC(c2ccc(O)c(S(=O)(=O)O)c2)(c2ccc(O)c(S(=O)(=O)O)c2)c2c(Br)c(Br)c(Br)c(Br)c21`, the Potency result in [1], in [2], in experiment [4], in [5], in [6] and in experiment [8] was “inactive” each time. Besides, the Potency result in experiment [10] was “inactive”. The max response in [3] is 11.8%. Also, the compound was called inactive in experiment [9].
